GPT2 inh: blocks human glutamate pyruvate transaminase 2 | Q8TD30 | Recombinant GPT2, coupled pyruvate oxidase/HRP Amplex Red fluorescence | Potency, µM (highest dose often 57.7 µM), for the others: top-dose activity change, negative = inhibition, most hits filed as inhibitors | actives 0.25% (n = 100,000) | AID 1671188; note: potency is the fitted concentration of half-maximal effect; nearly all actives have a fitted effect of over 60% in size
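Fluorescence read-out: pyruvate from GPT2 turnover coupled to pyruvate oxidase, HRP and Amplex Red (0.2mM ThPP, 0.2U/mL PO and HRP, 50uM Amplex final). Substrates 250uM a-KG, 2mM L-alanine; enzyme 10ng/uL; 30 min RT.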
IP6K1 inhibitor: inhibitors of human IP6K1; Q92551; IP6K1 kinase, ADP-Glo luminescence, 2 h; stronger effect = lower value; activity change, % (series mostly up to about 58 µM); actives 0.81% (n = 140,000); AID 1645851; in the data active = activity change below about -25%
Target sequence (Q92551 whole entry, looked up): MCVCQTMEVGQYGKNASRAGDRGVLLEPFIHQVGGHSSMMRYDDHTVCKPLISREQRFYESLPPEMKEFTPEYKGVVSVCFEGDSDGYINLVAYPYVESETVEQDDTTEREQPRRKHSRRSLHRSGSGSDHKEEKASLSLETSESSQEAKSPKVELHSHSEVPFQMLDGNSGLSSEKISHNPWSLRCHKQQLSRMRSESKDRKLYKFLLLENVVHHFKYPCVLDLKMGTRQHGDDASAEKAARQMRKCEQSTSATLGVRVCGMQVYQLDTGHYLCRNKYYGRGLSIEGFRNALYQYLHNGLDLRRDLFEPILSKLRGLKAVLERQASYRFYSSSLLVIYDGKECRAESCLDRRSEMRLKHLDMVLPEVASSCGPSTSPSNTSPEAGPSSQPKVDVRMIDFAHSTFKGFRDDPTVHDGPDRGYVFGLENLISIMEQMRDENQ
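ADP-Glo luminescence measures ADP made by human IP6K1 during a 2 h RT reaction with ATP/IP6 (mix at 1.3 mM/130 uM); top library doses 57.5 and 19.1 uM final.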
HEK293 viab: cell viability loss counter-screen; HEK-293-SNCA-luc viability, GF-AFC fluorescence, 24 h; AID 1671193; actives 0.12% (n = 150,000); Potency, µM (series often up to 57.1 µM), without a hit: at the top dose activity change, negative = cytotoxicity, actives largely listed as cytotoxic;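 note: potency is the fitted concentration of half-maximal effect; 0% = DMSO-treated cells and -100% = medium-only wells without cells; nearly all actives have a fitted effect of over 30% in size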
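Cytotoxicity counterscreen: after 24 h compound treatment of genome-edited SNCA-luciferase HEK-293 cells, live-cell protease substrate GF-AFC read by fluorescence after 30 min; activity scaled between DMSO (0%) and medium-only (-100%), curves Hill-fitted.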
SNCA expr inhib: reduces expression of the alpha-synuclein gene; Potency, µM (series often up to 57.2 µM), for the others: top-dose activity change, negative = inhibition, most hits filed as inhibitors; AID 1671194; HEK-293 SNCA-luciferase knock-in, luminescence, 24 h; actives 0.17% (n = 140,000);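 note: potency is the fitted concentration of half-maximal effect; plate controls were DMSO cells for no effect and cell-free wells for full effect; nearly all actives have a fitted effect of over 45% in size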
Numbers without * were called inactive; i = inactive; ? = inconclusive; . = no result given; ! = not confirmed by another sample; [ ] = dose if it differs, or a comment. A selection: hits, their analogues and other compounds. The true share with any hit is near 1.1%. Unless noted, calls come from the whole dose curve; as a rule, active = well fitted curve in the direction sought with a large enough effect; inconclusive = small, poorly fitted or top-dose-only effect, or another doubt; inactive = no such curve, though single readings can be large; an effect the other way counts as inactive or inconclusive. Unless noted, % is set by controls: 0 for no effect and ±100 for the full control effect.

SMILES	GPT2 inh	IP6K1 inhibitor	HEK293 viab	SNCA expr inhib
C=C[C@@]1(C)C=C2C(=O)C(O)=C3[C@](C)(C(=O)O)CC[C@@H]4C[C@]34[C@]2(O)C(=O)C1	?	29.7	18.5µM*	.
CCOC(=O)c1ccc(N2C(=O)c3n[nH]c(-c4cccs4)c3C2c2cccc(OC)c2)cc1 (stereo unspecified)	.	-2.1	-21.0%	17.8µM*
CN(C)CC(=O)N1Cc2ccccc2CC2(CCCN(CC3CCNCC3)C2)C1 (stereo unspecified)	?	11.8	-14.0%	2.7%
CCN(CC)CCOc1ccc(Nc2ncc3cc(-c4c(Cl)cccc4Cl)c(=O)n(C)c3n2)cc1	?	.	?	3.04µM*
COc1ccc(/C=C/C(=O)Nc2ccccc2C(=O)O)cc1OC	-20.8%	7.5	2.5%	1.58µM*
C[n+]1cc2c3c(ccc2c2ccc4cc5c(cc4c21)OCO5)OCO3	-32.2%	-19.0	12.6µM*!	?
COc1ncccc1CNC[C@H]1Cn2c(-c3ccc(F)cc3)cnc2CO1	-3.2%[88.5 µM]	18.4	-15.3%[87.6 µM]	-7.0%[87.6 µM]
COc1ccccc1-c1nc(NCc2ccccc2)c2ccccc2n1	.	.	-29.3%	?
COc1ccc(C(=O)N2CCC3(C2)C(=O)N(Cc2ccccc2)c2ccccc23)cc1 (stereo unspecified)	i	-6.6	11.2µM*	?
O=c1c(-c2ccc(O)cc2)coc2cc(O)cc(O)c12	-15.8%	-18.3	-13.6%	2.82µM*!
Cc1nn2c(c1-c1ccccc1[S+](C)(=O)[O-])N(Cc1ccc(C(=O)O)s1)CCC2	-10.0%[88.5 µM]	27.6	?	3.98µM*
Cc1ccc(CNC(=O)c2ccc3c(c2)CN(Cc2ccc(N(C)C)cc2)CCO3)cc1	-0.2%	10.0	-10.5%	?
CC(C)(C)C(=O)N1CCN(C(=O)c2nc3cccnc3n(CCc3ccccc3)c2=O)CC1	i	10.7	3.8%	-10.0%
COCCN1CCN(Cc2ccc(-c3n[nH]c4c3C(=O)c3c(NC(=O)NN5CCOCC5)cccc3-4)cc2)CC1	-10.5%	0.7	0.15µM*	.
CNC(=O)N1CCC(Cc2noc(-c3ccncc3)n2)C1 (stereo unspecified)	i	9.5	-7.0%	-13.8%
CC(C)C[C@H](NC(=O)[C@@H](NC(=O)c1cccc(-c2ccccc2)n1)[C@@H](C)O)B(O)O	i	15.0	0.0474µM*!	0.0607µM*
COc1ccccc1-c1cc(C(=O)NCc2cccnc2)c2c(c1)N(C)CCO2	-7.8%[88.5 µM]	-10.5	-8.4%[87.6 µM]	-1.9%[87.6 µM]
CO/N=C(/C(=O)N[C@@H]1C(=O)N2C(C(=O)OCOC(=O)C(C)(C)C)=C(C)CS[C@H]12)c1csc(N)n1	i	13.7	-12.7%[23.9 µM]	-23.6%[25.6 µM]
c1coc(-c2nc3ccncc3[nH]2)c1	31.6µM*!	23.0	-8.4%[87.6 µM]	16.4%[87.6 µM]
CC1(CNc2ccccc2)COc2ccc(C(=O)NCc3cccnc3)cc2N1 (stereo unspecified)	4.7%[88.5 µM]	-12.1	-2.3%[87.6 µM]	2.9%[87.6 µM]
C1CC(COCCc2noc(C3CNC3)n2)CCO1	-9.4%	-0.1	4.47µM*	?
Cc1ccc(CS(=O)(=O)c2ncc(Cl)c(C(=O)Nc3nnc(C(C)C)s3)n2)cc1	.	-11.4	25.1µM*	?
COc1ccc(C=CC(=O)Nc2ccccc2C(=O)O)cc1OC	5.0%	.	-6.5%	1.52µM*
CN(C)c1cccc(-c2c3c(=O)n(-c4ccccc4Cl)[nH]c3cc(=O)n2C)c1	15.3µM*!	11.9	?	-26.2%
COc1ccc(OC)c(NC(=O)CSc2c3c(nc4ccccc24)CCCC3)c1	.	-13.2	?	22.4µM*
SMILES	GPT2 inh	IP6K1 inhibitor	HEK293 viab	SNCA expr inhib
O=C(CN1C(=O)NC(c2ccc(Cl)cc2)C2=C1COC2=O)Nc1ccc(Cl)cc1F (stereo unspecified)	1.2%	1.6	-13.1%	-9.9%
COc1cccc(NC(=O)Nc2cccc(-c3ccc(N4CCOCC4)nn3)c2)c1	4.8%	-20.6	?	-54.8%
O=Cc1cccc(-c2ccc(C(=O)O)cn2)c1	i	-15.9	-6.0%[87.6 µM]	-12.6%[87.6 µM]
Cc1nn2c(c1-c1ccccc1C(N)=O)N(CCCc1ccccc1)CCC2	i	12.0	?	1.41µM*
O=C(O)c1cccnc1	-22.5%	3.4	4.29µM*!	4.29µM*!
Cc1cc(C(=O)N2CCc3nnc([C@@H]4C[C@@H](O)CN4C)n3CC2)n(C)n1	i	-7.7	-0.1%	-11.6%
Cc1oc2c(c1C(=O)N1CCCCCC1)CN(Cc1cccc(F)c1)CC2	1.2%	-7.7	-20.7%	6.1%
Cc1ccc(C2=NC3(CCN(C(=O)c4cc(F)ccc4F)CC3)ON2)cc1	3.4%	-2.0	1.7%	4.0%
CCOC(=O)N1CCC2(CC1)N=C(CCC(C)C)NC2=O	-6.2%	11.5	2.7%	?
COc1ccc(CNC(=O)C2=CC(c3ccc(OC)c(OC)c3)=NS(=O)(=O)N2C)cc1	.	-9.7	5.6%	8.9%
CCCNc1cc(N2CCC(CCC(=O)NCc3ccccc3Cl)CC2)ncn1	-8.6%	21.9	-7.3%	2.82µM*
COc1ccc(C(=O)N2CCCC(C(=O)N3CCC4(CC3)CC(=O)Nc3ccccc3O4)C2)cc1 (stereo unspecified)	i	1.6	10.5%	1.4%
Cc1ccc(S(=O)(=O)c2ccc([N+](=O)[O-])o2)cc1	4.3%	-8.5	9.47µM*	.
CCS(=O)(=O)c1oc(-c2ccc(F)cc2)nc1S(=O)(=O)c1ccccc1	.	-7.8	7.94µM*	?
O=C(c1cc2ccc3cccnc3c2[nH]1)N1CCCCC1	.	-17.0	-2.3%	?
O=C(NC1CCCCC1)[C@@H]1C[C@@H](O)CN1C1CCN(C(=O)c2ccco2)CC1	1.5%	3.8	-4.0%	-7.7%
CC(C)C[C@H](NC(=O)[C@H](Cc1ccccc1)NC(=O)c1cnccn1)B(O)O	i	12.5	?	0.0482µM*
C=CC(=O)Nc1cc(Nc2nccc(-c3cn(C)c4ccccc34)n2)c(OC)cc1N(C)CCN(C)C	i	116.3	?	.
Oc1ccc(C=Cc2cc(O)cc(O)c2)cc1	-27.3%	.	-5.2%	12.1µM*
CC(C)CC(=O)N1CCc2nnc([C@@H]3C[C@@H](O)CN3C)n2CC1	i	-1.9	0.5%	-10.5%
CCc1nnc(NC(=O)c2nc(S(=O)(=O)Cc3cccc(C)c3)ncc2Cl)s1	.	-4.1	20µM*	?
COc1cc2c(cc1OC)C(COc1ccc3c(C)cc(=O)oc3c1)N(C(=O)CC(C)C)CC2 (stereo unspecified)	.	-8.6	3.3%	14.0%
Cc1ccc(NC(=O)C2(c3ccc4c(c3)OC(F)(F)O4)CC2)nc1-c1cccc(C(=O)O)c1	i	-4.2	?	0.0764µM*
Cc1ccc(-c2cn3c(n2)sc2cc(C(=O)NCCCN4CCCCC4)ccc23)cc1	.	-9.4	25.1µM*	?
COc1ccc(-c2cc(N3CCC(NC(=O)c4ccc(Cl)cc4OC)CC3)n[nH]2)cc1	-13.4%	26.0	-16.2%	?

Screens: PubChem BioAssay, National Center for Advancing Translational Sciences (NCATS)
